Source: PubChem BioAssay AID1159580 (chemical genetic matrix, 2015)
In all, about 5,500 compounds went through this assay and about 2,000 (36%) were called active. Another 18% or so got no clear call; they are omitted. Cut-off read from the data, not from the text of the source: active = normalized growth mostly below about 0.91 (no sharp cut-off); inconclusive = no clear call, values can overlap the other calls; inactive = mostly above about 0.92. The list shows a part of the results.

Experiment: chemical genetic growth profiling, strain panel (AID 1159580);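 note: tested at 20 µM; growth read once vehicle control cultures reached saturation at 30 °C; 1 = growth at the plate median or of vehicle wells; lower values mean less growth of the strain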
Settings: S. cerevisiae deletion strains, growth OD

Measured: normalized growth

COc1cc(OC)c2c(=O)c(-c3ccc4c(c3)OCO4)coc2c1
inactive: locus YAL021C, strain ccr4, hits give low values 1.01 | locus YAL026C, strain drs2, hits give low values 0.982 | locus YAL030W, strain snc1, hits give low values 0.977 | locus YBL061C, strain skt5, hits give low values 0.979 | locus YBR009C, strain hhf1, hits give low values 0.984 | locus YBR023C, strain chs3, hits give low values 0.989 | locus YBR171W, strain sec66, hits give low values 0.969 | locus YBR231C, strain swc5, hits give low values 1 | locus YBR279W, strain paf1, hits give low values 0.992 | locus YCL011C, strain gbp2, hits give low values 0.981 | locus YCL016C, strain dcc1, hits give low values 0.986 | locus YCL061C, strain MRC1, hits give low values 0.996 | locus YCL069W, strain vba3, hits give low values 0.983 | locus YCR088W, strain abp1, hits give low values 0.979 | locus YDL005C, strain med2, hits give low values 0.997 | locus YDL040C, strain nat1, hits give low values 0.981 | locus YDR001C, strain nth1, hits give low values 0.98 | locus YDR069C, strain doa4, hits give low values 0.998 | locus YDR137W, strain rgp1, hits give low values 1.01 | locus YDR159W, strain sac3, hits give low values 1.01 | locus YDR195W, strain ref2 0.988 | locus YDR297W, strain sur2, hits give low values 0.989 | locus YDR334W, strain swr1, hits give low values 0.991 | locus YDR335W, strain msn5, hits give low values 1 | locus YDR392W, strain spt3, hits give low values 0.802 | locus YEL003W, strain gim4, hits give low values 0.992 | locus YEL037C, strain rad23, hits give low values 0.993 | locus YEL061C, strain CIN8 (second series), hits give low values 0.986 | locus YER015W, strain faa2, hits give low values 1 | locus YER016W, strain bim1, hits give low values 0.987 | locus YER111C, strain swi4, hits give low values 1.01 | locus YER155C, strain BEM2 (second series), hits give low values 0.942 | locus YFR010W, strain ubp6, hits give low values 1 | locus YGL167C, strain pmr1, hits give low values 0.984 | locus YGL173C, strain kem1, hits give low values 0.985 | locus YGL227W, strain vid30, hits give low values 0.978 | locus YGL240W, strain doc1, hits give low values 1.02 | locus YGL253W, strain hxk2, hits give low values 0.977 | locus YHR013C, strain ard1, hits give low values 0.971 | locus YHR027C, strain rpn1, hits give low values 1 | locus YHR030C, strain SLT2, hits give low values 1.05 | locus YHR079C, strain IRE1, hits give low values 1.05 | locus YHR142W, strain chs7, hits give low values 0.931 | locus YJL092W, strain hpr5, hits give low values 0.978 | locus YJL095W, strain BCK1 (second series), hits give low values 0.984 | locus YJL095W, strain BCK1, hits give low values 1.03 | locus YJL115W, strain asf1, hits give low values 0.992 | locus YJL129C, strain trk1, hits give low values 0.918 | locus YJL154C, strain vps35, hits give low values 0.991 | locus YJL164C, strain tpk1, hits give low values 0.98 | locus YJL166W, strain qcr8, hits give low values 0.99 | locus YJL187C, strain SWE1, hits give low values 0.996 | locus YJR066W, strain TOR1, hits give low values 0.99 | locus YKL160W, strain elf1, hits give low values 0.991 | locus YKR026C, strain gcn3, hits give low values 0.98 | locus YKR091W, strain srl3, hits give low values 0.986 | locus YLL001W, strain dnm1, hits give low values 0.977 | locus YLL026W, hits give low values 0.985 | locus YLL041C, strain sdh2, hits give low values 0.99 | locus YLR027C, strain aat2, hits give low values 0.979 | locus YLR113W, strain HOG1, hits give low values 1.08 | locus YLR221C, strain rsa3, hits give low values 0.961 | locus YLR258W, strain gsy2, hits give low values 0.976 | locus YLR262C, strain YPT6 (second series), hits give low values 1.04 | locus YLR320W, strain mms22, hits give low values 0.964 | locus YLR342W, strain FKS1, hits give low values 0.983 | locus YLR357W, strain rsc2, hits give low values 0.987 | locus YLR370C, strain arc18, hits give low values 0.99 | locus YLR384C, strain iki3, hits give low values 0.99 | locus YML120C, strain ndi1, hits give low values 0.967 | locus YMR058W, strain fet3, hits give low values 0.983 | locus YMR125W, strain sto1, hits give low values 0.989 | locus YMR129W, hits give low values 0.981 | locus YMR205C, strain PFK2, hits give low values 0.962 | locus YMR231W, strain pep5, hits give low values 0.987 | locus YNL071W, strain lat1, hits give low values 0.954 | locus YNL183C, strain NPR1, hits give low values 0.984 | locus YNL209W, strain ssb2, hits give low values 0.985 | locus YNL248C, strain rpa49, hits give low values 1.02 | locus YNL322C, strain KRE1 (second series), hits give low values 0.983 | locus YNR049C, strain mso1, hits give low values 0.995 | locus YOR001W, strain rrp6, hits give low values 0.994 | locus YOR070C, strain gyp1, hits give low values 0.999 | locus YOR080W, strain dia2, hits give low values 1 | locus YOR083W, strain WHI5, hits give low values 0.98 | locus YOR106W, strain vam3, hits give low values 0.986 | locus YOR231W, strain MKK1, hits give low values 1.07 | locus YOR265W, strain rbl2, hits give low values 0.99 | locus YOR270C, strain vph1, hits give low values 0.922 | locus YOR290C, strain snf2, hits give low values 0.957 | locus YPL051W, strain arl3, hits give low values 1.01 | locus YPL078C, strain atp4, hits give low values 0.983 | locus YPL106C, strain sse1, hits give low values 0.987 | locus YPL240C, strain hsp82, hits give low values 0.984 | locus YPL256C, strain CLN2, hits give low values 1.05
